Common to all, as to set-up: species or system human, MV4-11 + K-562 + COLO205 + SK-N-BE2 + OVCAR-8
The test system of test [1] is ACVR1B. Particulars: read-out: apparent Kd, n = 1.
Test [2] concerns ACVR1. Particulars: read-out: apparent Kd; compound concentrations: 100 nM and 1000 nM (sheet 'Samples'), CATDS: 2.5761015840506201E-2; n = 1.
The test system of test [3] is CIT. Particulars: read-out: apparent Kd; compound concentrations: 100 nM and 1000 nM (sheet 'Samples'), CATDS: 4.5392232292010899E-2; n = 1.
Test [4] relates to CSNK1A1. Particulars: read-out: apparent Kd, n = 1.
In test [5] the test system is CSNK1D. Particulars: read-out: apparent Kd, n = 1.
Test [6] has as its system CSNK1E. Particulars: read-out: apparent Kd, n = 1.
The test system of test [7] is DDR1. Particulars: read-out: apparent Kd; compound concentrations: 100 nM and 1000 nM (sheet 'Samples'), CATDS: 4.8095496683990102E-2; n = 1.
For test [8], the system named is DDR2. Particulars: read-out: apparent Kd; compound concentrations: 100 nM and 1000 nM (sheet 'Samples'), CATDS: 4.5410766330070199E-2; n = 1.
In test [9] the test system is GAK. Particulars: read-out: apparent Kd; compound concentrations: 100 nM and 1000 nM (sheet 'Samples'), CATDS: 2.6841490369303E-2; n = 1.
Test [10] relates to JAK1. Particulars: read-out: apparent Kd; compound concentrations: 100 nM and 1000 nM (sheet 'Samples'), CATDS: 2.6628241709745499E-2; n = 1.
Test [11] deals with MAPK10. Particulars: read-out: apparent Kd; compound concentrations: 100 nM and 1000 nM (sheet 'Samples'), CATDS: 4.9321772364443003E-2; n = 1.
Test [12] deals with MAPK11. Particulars: read-out: apparent Kd; compound concentrations: 100 nM and 1000 nM (sheet 'Samples'), CATDS: 2.6556217045786298E-2; n = 1.
In test [13] the test system is MAPK14. Particulars: read-out: apparent Kd; compound concentrations: 100 nM and 1000 nM (sheet 'Samples'), CATDS: 9.6245202156368906E-2; n = 1.
The subject of test [14] is MAPK8. Particulars: read-out: apparent Kd; compound concentrations: 100 nM and 1000 nM (sheet 'Samples'), CATDS: 2.73704072863558E-2; n = 1.
Test [15] relates to MAPK9. Particulars: read-out: apparent Kd; compound concentrations: 100 nM and 1000 nM (sheet 'Samples'), CATDS: 5.3906209351099597E-2; n = 1.
The subject of test [16] is MAPKAPK2. Particulars: read-out: apparent Kd; compound concentrations: 100 nM and 1000 nM (sheet 'Samples'), CATDS: 8.8407398731798204E-2; n = 1.
Test [17] has as its system MYLK3. Particulars: read-out: apparent Kd; compound concentrations: 100 nM and 1000 nM (sheet 'Samples'), CATDS: 2.9739343508474202E-2; n = 1.
Test [18] concerns NLK. Particulars: read-out: apparent Kd; compound concentrations: 100 nM and 1000 nM (sheet 'Samples'), CATDS: 4.6610928560784803E-2; n = 1.
The test system of test [19] is PKN3. Particulars: read-out: apparent Kd; compound concentrations: 100 nM and 1000 nM (sheet 'Samples'), CATDS: 2.84976438170014E-2; n = 1.
Test [20] has as its system PRKD2. Particulars: read-out: apparent Kd, n = 1.
The test system of test [21] is PRKD3. Particulars: read-out: apparent Kd, n = 1.
Test [22] has as its system RIPK2. Particulars: read-out: apparent Kd; compound concentrations: 100 nM and 1000 nM (sheet 'Samples'), CATDS: 7.8449677339207394E-2; n = 1.
Test [23] deals with RIPK3. Particulars: read-out: apparent Kd; compound concentrations: 100 nM and 1000 nM (sheet 'Samples'), CATDS: 2.3985776131164802E-2; n = 1.
In test [24] the test system is TGFBR1. Particulars: read-out: apparent Kd, n = 1.
Test [25] has as its system TNIK. Particulars: read-out: apparent Kd; compound concentrations: 100 nM and 1000 nM (sheet 'Samples'), CATDS: 2.6108076869188701E-2; n = 1.
For test [26], the system named is CDC42. Particulars: read-out: apparent Kd; compound concentrations:100 nM and 1000 nM (sheet 'Samples'); n = 1.
Test [27] relates to NQO2. Particulars: read-out: apparent Kd; compound concentrations:100 nM and 1000 nM (sheet 'Samples'); n = 1.
Test [28] deals with CSNK2A1;CSNK2A3. Particulars: read-out: apparent Kd; compound concentrations:100 nM and 1000 nM (sheet 'Samples'); n = 1.
Test [29] has as its system CSNK2A2. Particulars: read-out: apparent Kd; compound concentrations:100 nM and 1000 nM (sheet 'Samples'); n = 1.
For test [30], the system named is ILK. Particulars: read-out: apparent Kd; compound concentrations:100 nM and 1000 nM (sheet 'Samples'); n = 1.
Test [31] concerns MAP2K1. Particulars: read-out: apparent Kd; compound concentrations:100 nM and 1000 nM (sheet 'Samples'); n = 1.
The test system of test [32] is MAP2K2. Particulars: read-out: apparent Kd; compound concentrations:100 nM and 1000 nM (sheet 'Samples'); n = 1.
The test system of test [33] is PIK3CA. Particulars: read-out: apparent Kd; compound concentrations:100 nM and 1000 nM (sheet 'Samples'); n = 1.
For test [34], the system named is PIK3CD. Particulars: read-out: apparent Kd; compound concentrations:100 nM and 1000 nM (sheet 'Samples'); n = 1.
Test [35] deals with PSMC3. Particulars: read-out: apparent Kd; compound concentrations:100 nM and 1000 nM (sheet 'Samples'); n = 1.
[36] abbreviates: compound concentrations:100 nM and 1000 nM (sheet 'Samples').

SMILES strings stand for the structures. Where two headings read alike, the source gives them in different places.

Consider `Nc1nccc(-c2c(-c3ccc(F)cc3)ncn2C2CCC(O)CC2)n1` (stereo not drawn) [SB-223133], for which the potency estimated from few doses in [1] (compound concentrations: 100 nM and 1000 nM (sheet 'Samples'), CATDS: 5.67589208103269E-2) was 74.5 nM; in [2] it was 1350 nM; in [3], 140 nM; in test [4] (compound concentrations: 100 nM and 1000 nM (sheet 'Samples'), CATDS: 0.114009601510889), 15 nM; in test [5] (compound concentrations: 100 nM and 1000 nM (sheet 'Samples'), CATDS: 0.391959397884028) it was 1.72 nM; in test [6] (compound concentrations: 100 nM and 1000 nM (sheet 'Samples'), CATDS: 0.26273499221924201) it was 3.2 nM. Besides, the potency estimated from few doses in test [7] was 118 nM; in test [8] it was 140 nM; in test [9], 1070 nM; in test [10], 1120 nM; in test [11], 110 nM; in [12], 1140 nM. Further, the potency estimated from few doses was 21.4 nM in [13]; 969 nM in test [14]; 85.6 nM in test [15]; 25.8 nM in [16]; 653 nM in [17]; 129 nM in [18]. Moreover, the potency estimated from few doses in test [19] was 794 nM; in [20] (compound concentrations: 100 nM and 1000 nM (sheet 'Samples'), CATDS: 2.85113335407263E-2), 793 nM; in [21] (compound concentrations: 100 nM and 1000 nM (sheet 'Samples'), CATDS: 2.77377290368628E-2) it was 906 nM; in test [22], 33.7 nM; in [23], 2140 nM; in test [24] (compound concentrations: 100 nM and 1000 nM (sheet 'Samples'), CATDS: 3.9958881168014597E-2), 210 nM. The potency estimated from few doses in test [25] was 1250 nM.

As for `CN(C(=O)c1ccc(-c2cc(-c3c[nH]nc3-c3ccccn3)ccn2)cc1)C1CCOCC1` [GW810083X], the potency estimated from few doses in test [1] (setting [36]) is 788 nM; in [26], 1840 nM; in [4] (setting [36]), 2390 nM; in test [5] (setting [36]), 1940 nM; in test [27], 1200 nM; in test [24] (setting [36]) it was 198 nM.

`Cc1cccc(-c2nc(Nc3ccc4[nH]ncc4c3)c3ccccc3n2)n1` [GW857175X]: the potency estimated from few doses in test [1] (setting [36]) is 89 nM; in test [28], 4.12 nM; in test [29] it was 3.3 nM; in test [20] (setting [36]) it was 8.89 nM; in test [21] (setting [36]), 35.5 nM.

Consider `Cc1cc(Nc2nc(-c3cccc(C)n3)nc3ccccc23)ccn1` [GW872411X], for which the potency estimated from few doses in test [1] (setting [36]) was 471 nM; in test [5] (setting [36]), 1530 nM; in test [6] (setting [36]) it was 1700 nM; in test [30], 1610 nM; in [31] it was 2130 nM; in [32] it was 1690 nM. Further, the potency estimated from few doses in test [33] was 247 nM; in [34], 155 nM; in test [20] (setting [36]) it was 4.12 nM; in test [21] (setting [36]) it was 6.25 nM; in test [35] it was 1810 nM; in [24] (setting [36]), 182 nM.

The record behind these values is article PMC11062922 (Nature Chemical Biology, 2023).
